Data taken from PubChem BioAssay.
Active and inactive are the calls of the source.

Tests used:
[1] = optical density shifts of acrAB sulA E. coli – strain DRC41, OD650, 48 h, E. coli filamentation inducer project, primary screen (AID 1152); settings: higher = more signal, called active from +8 up or from −8 down;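 also: E. coli MC1000 strain DRC41 lacking acrAB efflux pump and sulA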
[2] = probe aLefty1 binding on compound microarray – biochemical, small-molecule microarray, 635/667 nm fluorescence, primary screen (AID 1153); settings: higher = more signal;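 also: score merges spot fluorescence with signal-to-noise ratio from the scanned slide images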
[3] = plasmodial surface anion channel blockers, osmotic lysis – cell-based, P. falciparum Indochina, OD700, 1 h, primary screen (AID 1154); settings: P. falciparum Indochina infected RBC osmotic lysis, higher = more signal, called active from +8 up or from −8 down
[4] = plasmodial surface anion channel blockers, osmotic lysis – cell-based, P. falciparum Indochina, OD700, 2 h, primary screen (AID 1155);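 also: lysis reports solute entry through the parasite surface anion channel PSAC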; settings: P. falciparum Indochina infected erythrocytes, higher = more signal, called active from +8 up or from −8 down
[5] = changes in parasitized red cell lysis, either direction – P. falciparum Indochina, OD700, 3 h, PSAC antagonist project, primary screen (AID 1156); settings: P. falciparum-infected erythrocytes, osmotic lysis, higher = more signal, called active from +8 up or from −8 down
[6] = plasmodial surface anion channel blockers, osmotic lysis – cell-based, P. falciparum Indochina, OD700, 18 h, primary screen (AID 1157); settings: P. falciparum Indochina infected erythrocytes, osmotic lysis OD700, 18 h; higher = more signal, called active from +8 up or from −8 down
[7] = S6 kinase pathway phospho-S6 level changes – cell-based, A549, cytoblot, luminescence, serum-stimulated, primary screen (AID 1158); settings: 5 h, higher = more signal;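 also: serum-stimulated A549 lung adenocarcinoma cells; signal is phosphorylated S6 detected by cytoblot immunostaining with HRP secondary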
[8] = biological target: NADPH oxidase 2 (Homo sapiens) (UniProt P04839); experiment: compounds shifting NOX2 Amplex Red fluorescence – cell-based, HEK293-NOX2, PMA-stimulated, NOX inhibitor project, primary screen (AID 1159); settings: 45 min, higher = more signal, called active from +8 up or from −8 down; also: test concentration not given here
NADPH oxidase 2 (Homo sapiens), sequence (P04839 whole entry, looked up): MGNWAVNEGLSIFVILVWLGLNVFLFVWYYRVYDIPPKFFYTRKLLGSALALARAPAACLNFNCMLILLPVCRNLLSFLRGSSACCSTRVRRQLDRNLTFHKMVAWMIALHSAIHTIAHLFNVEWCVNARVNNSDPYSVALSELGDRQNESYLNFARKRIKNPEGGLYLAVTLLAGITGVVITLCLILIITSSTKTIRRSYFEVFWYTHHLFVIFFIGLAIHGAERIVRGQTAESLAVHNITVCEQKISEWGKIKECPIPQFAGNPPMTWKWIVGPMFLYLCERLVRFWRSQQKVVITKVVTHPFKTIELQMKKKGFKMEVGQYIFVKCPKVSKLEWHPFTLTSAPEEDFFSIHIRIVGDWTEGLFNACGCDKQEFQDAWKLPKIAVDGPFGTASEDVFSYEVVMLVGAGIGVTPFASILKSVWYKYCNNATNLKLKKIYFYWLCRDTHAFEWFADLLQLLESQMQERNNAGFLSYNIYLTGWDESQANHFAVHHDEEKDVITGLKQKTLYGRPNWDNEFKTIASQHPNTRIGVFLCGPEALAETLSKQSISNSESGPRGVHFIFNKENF

[9] = biological target: NADPH oxidase 4 (Homo sapiens) (UniProt Q9NPH5); experiment: compounds shifting NOX4 Amplex Red fluorescence – cell-based, HEK293-NOX4, tetracycline-induced, NOX inhibitor project, primary screen (AID 1160); settings: HEK293-NOX4, Amplex Red H2O2 fluorescence, 45 min; higher = more signal, called active from +8 up or from −8 down
NADPH oxidase 4 (Homo sapiens), sequence (Q9NPH5 whole entry, looked up): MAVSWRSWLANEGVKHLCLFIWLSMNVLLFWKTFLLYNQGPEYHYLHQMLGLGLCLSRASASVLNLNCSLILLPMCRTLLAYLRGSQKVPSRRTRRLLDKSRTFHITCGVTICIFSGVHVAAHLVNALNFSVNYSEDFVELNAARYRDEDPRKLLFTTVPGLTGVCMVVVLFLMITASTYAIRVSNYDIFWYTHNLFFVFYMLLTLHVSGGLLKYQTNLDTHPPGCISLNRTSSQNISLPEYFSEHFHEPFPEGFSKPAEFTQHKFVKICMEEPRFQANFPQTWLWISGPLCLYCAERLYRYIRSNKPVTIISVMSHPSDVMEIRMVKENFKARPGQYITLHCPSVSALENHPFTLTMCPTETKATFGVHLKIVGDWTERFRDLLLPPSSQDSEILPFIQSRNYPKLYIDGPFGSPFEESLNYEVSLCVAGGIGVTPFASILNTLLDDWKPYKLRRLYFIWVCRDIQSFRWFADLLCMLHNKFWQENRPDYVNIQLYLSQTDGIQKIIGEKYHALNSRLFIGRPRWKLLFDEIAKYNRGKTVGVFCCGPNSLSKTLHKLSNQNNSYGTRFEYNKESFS

[10] = biological target: NADPH oxidase 5 (Homo sapiens) (UniProt Q96PH1); experiment: compounds shifting NOX5 Amplex Red fluorescence – cell-based, HEK293-NOX5, NOX inhibitor project, primary screen (AID 1161); settings: HEK293-NOX5, ionomycin, 45 min, higher = more signal
NADPH oxidase 5 (Homo sapiens), sequence (Q96PH1 whole entry, looked up): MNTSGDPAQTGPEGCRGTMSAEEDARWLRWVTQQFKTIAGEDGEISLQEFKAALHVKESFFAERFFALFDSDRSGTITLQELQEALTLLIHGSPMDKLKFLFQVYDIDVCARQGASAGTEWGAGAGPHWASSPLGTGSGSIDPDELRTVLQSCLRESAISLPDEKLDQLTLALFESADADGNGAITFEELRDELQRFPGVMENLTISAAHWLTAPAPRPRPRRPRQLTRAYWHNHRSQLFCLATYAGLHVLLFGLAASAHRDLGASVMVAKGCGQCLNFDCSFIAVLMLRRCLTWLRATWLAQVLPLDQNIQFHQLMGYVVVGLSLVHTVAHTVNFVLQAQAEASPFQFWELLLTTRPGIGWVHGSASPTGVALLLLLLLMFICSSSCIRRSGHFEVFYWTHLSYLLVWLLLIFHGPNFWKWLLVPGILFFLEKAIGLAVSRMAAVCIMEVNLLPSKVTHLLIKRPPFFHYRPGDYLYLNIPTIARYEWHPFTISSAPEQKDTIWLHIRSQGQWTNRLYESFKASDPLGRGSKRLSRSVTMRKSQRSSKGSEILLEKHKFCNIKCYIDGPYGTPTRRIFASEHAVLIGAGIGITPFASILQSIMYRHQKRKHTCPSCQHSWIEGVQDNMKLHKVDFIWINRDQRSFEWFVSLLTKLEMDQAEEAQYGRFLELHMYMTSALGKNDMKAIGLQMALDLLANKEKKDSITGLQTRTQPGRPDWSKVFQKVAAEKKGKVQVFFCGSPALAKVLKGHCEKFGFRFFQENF

[11] = compound effects on lung adenocarcinoma cell viability – A549, calcein-AM fluorescence, 48 h, basal, profiling panel (AID 1162); settings: higher = more signal; also: test concentration not given here
[12] = compound effects on differentiated 3T3-L1 adipocyte viability – cell-based, 3T3-L1 adipocytes, calcein-AM fluorescence, 48 h, basal, profiling panel (AID 1163); settings: 3T3-L1 adipocytes viability, higher = more signal; also: test concentration not given here
[13] = compound effects on hepatocellular carcinoma cell viability – HepG2, calcein-AM fluorescence, 48 h, basal, profiling panel (AID 1164); settings: higher = more signal; also: test concentration not given here
[14] = compound effects on multiple myeloma cell viability – MM1S, calcein-AM fluorescence, 48 h, basal, profiling panel (AID 1165); settings: higher = more signal;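 also: viability of MM1S multiple myeloma cells under basal unstimulated conditions; test concentration not given here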
[15] = calcein-AM signal in unstimulated myeloma cells – cell-based, calcein-AM fluorescence, 48 h, PK04 Diversity Set, profiling panel (AID 1166); settings: RPMI8226 myeloma viability, higher = more signal;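 also: cells grown under basal conditions without added stimulus; test concentration not given here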
[16] = JC-1 mitochondrial signal, unstimulated HepG2 cells – cell-based, JC-1 fluorescence, 24 h, 100 nL compound, profiling panel (AID 1167); settings: HepG2 mitochondrial potential, higher = more signal; also: test concentration not given here
[17] = JC-1 mitochondrial signal, unstimulated adipocytes – cell-based, JC-1 fluorescence, 3T3-L1 adipocytes, 24 h, 100 nL compound, profiling panel (AID 1168); settings: JC-1 mitochondrial fluorescence, higher = more signal, called active from +8 up or from −8 down; also: test concentration not given here
[18] = JC-1 mitochondrial signal, unstimulated myeloma cells – cell-based, JC-1 fluorescence, RPMI8226, 24 h, 100 nL compound, profiling panel (AID 1169); settings: JC-1 mitochondrial potential fluorescence, higher = more signal; also: test concentration not given here
[19] = JC-1 mitochondrial signal, unstimulated MM1S myeloma – cell-based, JC-1 fluorescence, 24 h, 100 nL compound, profiling panel (AID 1170); settings: MM1S mitochondrial potential, higher = more signal; also: test concentration not given here
[20] = resazurin metabolic signal in A549 cells – cell-based, resazurin fluorescence, 24 h, PK04 Diversity Set, profiling panel (AID 1171); settings: A549 viability, higher = more signal, called active from +8 up or from −8 down; also: test concentration not given here

Row | Structure (SMILES) | z-score [1] | composite z-score [2] | z-score [3] | z-score [4] | z-score [5] | z-score [6] | z-score [7] | z-score [8] | z-score [9] | z-score [10] | z-score [11] | z-score [12] | z-score [13] | z-score [14] | z-score [15] | z-score [16] | z-score [17] | z-score [18] | z-score [19] | z-score [20]
1 | C=CC[C@@H]1C=C[C@H](ON=CC[C@@H]2C=C[C@H](OC(C)=O)[C@@H](COC(C)=O)O2)[C@@H](CO)O1 | 0.4 (inactive) | 0.455 | 0.551 (inactive) | 0.538 (inactive) | -0.0293 (inactive) | 0.393 (inactive) | 0.166 | -0.893 (inactive) | 0.319 (inactive) | 1.03 | 0.452 | -0.5 | 0.347 | 0.114 | -0.445 | 0.169 | -0.01 (inactive) | -0.131 | -0.838 | -0.286 (inactive)
2 | CCOC(=O)[C@H](Cc1ccccc1)NC(=O)CCC1CC(OC(=O)NCCc2ccc(F)cc2)CC2(CCCC(COC(=O)NCCOc3ccccc3)O2)O1 (stereo not given in full) | -0.558 (inactive) | 0.0594 | -1.41 (inactive) | 0.363 (inactive) | -0.619 (inactive) | 0.272 (inactive) | -0.345 | 1.26 (inactive) | 0.767 (inactive) | 0.471 | 0.613 | -0.156 | 0.141 | -0.565 | -1.25 | 1.71 | 0.508 (inactive) | -0.218 | -0.123 | 0.264 (inactive)
3 | C=CC[C@@H]1C=C[C@H](ON=C2C[C@@H](O)[C@@H](O)[C@@H]3[C@@H]4C(=O)N(CC)C(=O)[C@@H]4CC[C@@H]23)[C@@H](CO)O1 | -0.887 (inactive) | -0.208 | -0.146 (inactive) | -1.65 (inactive) | 1.55 (inactive) | -1.74 (inactive) | 0.525 | -0.284 (inactive) | -0.621 (inactive) | -2.07 | -0.98 | 1 | 0.281 | -1.44 | -1.23 | -0.495 | 0.265 (inactive) | 0.216 | -0.354 | -0.28 (inactive)
4 | CCOC(=O)[C@H](Cc1ccccc1)NC(=O)CCC1CC(OC(=O)NCc2ccc3c(c2)OCO3)CC2(CCCC(COC(=O)NCCCN3CCCC3=O)O2)O1 (stereo not given in full) | 0.169 (inactive) | -0.572 | -0.709 (inactive) | 0.274 (inactive) | 0.218 (inactive) | 0.151 (inactive) | 0.125 | 0.996 (inactive) | 0.689 (inactive) | -0.044 | 0.0325 | 0.484 | -0.152 | -0.59 | -1.6 | 1.97 | -0.654 (inactive) | 0.517 | 0.547 | 0.529 (inactive)
5 | CC(=O)OC[C@H]1O[C@H](CCON=C(C)C)C=C[C@@H]1OC(C)=O | -1.66 (inactive) | -0.0412 | 0.158 (inactive) | 0.328 (inactive) | -0.599 (inactive) | 0.196 (inactive) | -0.71 | 0.0813 (inactive) | 0.151 (inactive) | -0.227 | 0.191 | 0.0363 | -0.0004 | -0.719 | -1.12 | -0.331 | -0.681 (inactive) | 0.636 | -0.57 | -0.426 (inactive)
6 | COCCNC(=O)OCC1CCCC2(CC(OC(=O)NCc3cccc4ccccc34)CC(CCC(=O)N[C@@H](C)C(=O)OC)O2)O1 (stereo not given in full) | 0.434 (inactive) | -0.198 | -1.58 (inactive) | -0.523 (inactive) | -1.28 (inactive) | 0.174 (inactive) | -0.582 | -0.155 (inactive) | 1.49 (inactive) | 2.08 | 1.89 | -0.812 | 0.791 | -0.215 | -0.886 | 1.64 | -0.0355 (inactive) | -0.125 | -1.16 | 1.67 (inactive)
7 | CC(=O)OC[C@H]1O[C@H](CC=NOC[C@@H](O)COCc2ccco2)C=C[C@@H]1OC(C)=O | 0.241 (inactive) | 0.0509 | 0.77 (inactive) | -0.161 (inactive) | 0.482 (inactive) | 0.515 (inactive) | 0.0978 | -0.431 (inactive) | 0.748 (inactive) | 0.0957 | 1.04 | -0.0657 | 0.341 | -0.175 | -0.498 | 0.186 | 0.998 (inactive) | -0.198 | -1.01 | 0.0719 (inactive)
8 | CCCNC(=O)OC[C@H]1O[C@H](CCON=C2c3cc(OC)ccc3O[C@H](c3cccc(OC)c3)[C@H]2O)C=C[C@@H]1Oc1ccc(OC)cc1 | 0.447 (inactive) | -0.0637 | 3.13 (inactive) | 0.855 (inactive) | 0.431 (inactive) | 0.563 (inactive) | -0.641 | 0.461 (inactive) | 0.455 (inactive) | -0.473 | 0.111 | 0.752 | -0.0825 | -0.187 | -0.572 | 1.38 | -1.49 (inactive) | 0.0694 | -0.0229 | 0.409 (inactive)
9 | COc1ccc(OC[C@@H](CO)OC)cc1 | 0.261 (inactive) | -0.145 | -0.578 (inactive) | -0.348 (inactive) | -0.566 (inactive) | -0.389 (inactive) | -0.51 | 0.712 (inactive) | 0.422 (inactive) | 0.133 | 0.677 | 0.363 | 0.647 | 0.124 | -0.342 | -0.15 | -0.321 (inactive) | 0.104 | 0.674 | -0.551 (inactive)
10 | O=C1[C@H]2[C@H]3[C@H](O)[C@H](O)CC(=NO[C@@H]4O[C@H](CO)[C@@H](O)[C@H](O)[C@H]4O)[C@H]3CC[C@H]2C(=O)N1c1ccc(F)cc1F | -0.205 (inactive) | 0.0865 | 2.95 (inactive) | 0.454 (inactive) | 0.887 (inactive) | 0.159 (inactive) | -0.56 | -0.307 (inactive) | 0.73 (inactive) | 0.667 | -0.32 | 0.528 | -0.846 | 0.0224 | -0.3 | 0.419 | -0.35 (inactive) | -0.177 | -0.709 | 1.09 (inactive)
